Test results as given in ChEMBL document CHEMBL1961873, “Compounds: GSK PKIS; Assays: Nanosyn kinase panel” (2012).

Experiments:
[1] = molecular target: Protein kinase C gamma type (Homo sapiens) (UniProt P05129); conditions: at 1 µM;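 also: each value is an averaged percent inhibition of the enzyme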
[2] = molecular target: T1, Protein kinase C iota type (Homo sapiens) (UniProt P41743); conditions: at 0.1 µM
T1 sequence (whole entry): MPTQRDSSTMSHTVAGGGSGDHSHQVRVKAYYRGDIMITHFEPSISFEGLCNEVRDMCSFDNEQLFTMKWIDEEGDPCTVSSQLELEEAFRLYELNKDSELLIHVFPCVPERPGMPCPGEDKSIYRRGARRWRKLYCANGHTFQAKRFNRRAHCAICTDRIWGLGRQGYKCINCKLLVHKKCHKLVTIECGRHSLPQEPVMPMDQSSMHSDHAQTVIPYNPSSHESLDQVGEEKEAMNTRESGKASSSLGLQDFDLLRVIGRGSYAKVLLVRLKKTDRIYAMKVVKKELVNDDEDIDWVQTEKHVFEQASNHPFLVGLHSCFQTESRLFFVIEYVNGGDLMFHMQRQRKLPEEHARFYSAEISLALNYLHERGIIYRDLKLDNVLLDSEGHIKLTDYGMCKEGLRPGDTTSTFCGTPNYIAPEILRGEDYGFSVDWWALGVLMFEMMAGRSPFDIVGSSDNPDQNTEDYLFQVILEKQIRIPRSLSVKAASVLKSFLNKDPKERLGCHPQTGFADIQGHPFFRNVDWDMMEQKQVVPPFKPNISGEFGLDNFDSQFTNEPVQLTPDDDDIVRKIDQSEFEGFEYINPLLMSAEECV

[3] = molecular target: T1, Protein kinase C iota type (Homo sapiens); conditions: at 1 µM
[4] = molecular target: Protein kinase C theta type (Homo sapiens) (UniProt Q04759); conditions: at 0.1 µM
[5] = molecular target: Protein kinase C theta type (Homo sapiens) (UniProt Q04759); conditions: at 1 µM
[6] = molecular target: Protein kinase C beta type (Homo sapiens) (UniProt P05771); conditions: at 0.1 µM
[7] = molecular target: Protein kinase C beta type (Homo sapiens) (UniProt P05771); conditions: at 1 µM
[8] = molecular target: T2, Serine/threonine-protein kinase D1 (Homo sapiens) (UniProt Q15139); conditions: at 0.1 µM
T2 sequence (whole entry): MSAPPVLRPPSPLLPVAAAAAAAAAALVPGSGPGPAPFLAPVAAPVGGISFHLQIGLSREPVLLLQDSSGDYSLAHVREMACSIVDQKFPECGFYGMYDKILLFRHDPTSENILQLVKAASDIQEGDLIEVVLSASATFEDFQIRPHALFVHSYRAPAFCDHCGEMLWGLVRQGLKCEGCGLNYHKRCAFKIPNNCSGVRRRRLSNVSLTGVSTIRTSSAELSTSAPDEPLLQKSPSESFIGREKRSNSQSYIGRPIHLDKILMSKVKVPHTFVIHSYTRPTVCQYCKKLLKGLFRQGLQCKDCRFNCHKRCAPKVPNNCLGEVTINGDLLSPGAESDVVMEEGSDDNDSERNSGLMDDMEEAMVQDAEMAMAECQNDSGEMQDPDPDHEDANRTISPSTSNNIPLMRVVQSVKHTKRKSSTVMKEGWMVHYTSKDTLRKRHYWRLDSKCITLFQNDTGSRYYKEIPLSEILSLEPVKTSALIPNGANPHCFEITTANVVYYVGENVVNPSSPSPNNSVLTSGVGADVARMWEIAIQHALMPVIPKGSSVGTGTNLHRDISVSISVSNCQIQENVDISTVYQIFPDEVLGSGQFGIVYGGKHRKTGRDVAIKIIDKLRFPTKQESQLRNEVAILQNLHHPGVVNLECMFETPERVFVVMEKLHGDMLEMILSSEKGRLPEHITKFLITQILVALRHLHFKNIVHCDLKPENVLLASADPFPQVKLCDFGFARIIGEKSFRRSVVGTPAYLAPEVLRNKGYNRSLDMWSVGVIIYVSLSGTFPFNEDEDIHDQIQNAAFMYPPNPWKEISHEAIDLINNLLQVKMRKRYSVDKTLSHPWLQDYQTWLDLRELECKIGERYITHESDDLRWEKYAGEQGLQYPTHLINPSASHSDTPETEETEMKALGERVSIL

[9] = molecular target: T2, Serine/threonine-protein kinase D1 (Homo sapiens); conditions: at 1 µM
[10] = molecular target: T3, Serine/threonine-protein kinase D2 (Homo sapiens) (UniProt Q9BZL6); conditions: at 0.1 µM
T3 sequence (whole entry): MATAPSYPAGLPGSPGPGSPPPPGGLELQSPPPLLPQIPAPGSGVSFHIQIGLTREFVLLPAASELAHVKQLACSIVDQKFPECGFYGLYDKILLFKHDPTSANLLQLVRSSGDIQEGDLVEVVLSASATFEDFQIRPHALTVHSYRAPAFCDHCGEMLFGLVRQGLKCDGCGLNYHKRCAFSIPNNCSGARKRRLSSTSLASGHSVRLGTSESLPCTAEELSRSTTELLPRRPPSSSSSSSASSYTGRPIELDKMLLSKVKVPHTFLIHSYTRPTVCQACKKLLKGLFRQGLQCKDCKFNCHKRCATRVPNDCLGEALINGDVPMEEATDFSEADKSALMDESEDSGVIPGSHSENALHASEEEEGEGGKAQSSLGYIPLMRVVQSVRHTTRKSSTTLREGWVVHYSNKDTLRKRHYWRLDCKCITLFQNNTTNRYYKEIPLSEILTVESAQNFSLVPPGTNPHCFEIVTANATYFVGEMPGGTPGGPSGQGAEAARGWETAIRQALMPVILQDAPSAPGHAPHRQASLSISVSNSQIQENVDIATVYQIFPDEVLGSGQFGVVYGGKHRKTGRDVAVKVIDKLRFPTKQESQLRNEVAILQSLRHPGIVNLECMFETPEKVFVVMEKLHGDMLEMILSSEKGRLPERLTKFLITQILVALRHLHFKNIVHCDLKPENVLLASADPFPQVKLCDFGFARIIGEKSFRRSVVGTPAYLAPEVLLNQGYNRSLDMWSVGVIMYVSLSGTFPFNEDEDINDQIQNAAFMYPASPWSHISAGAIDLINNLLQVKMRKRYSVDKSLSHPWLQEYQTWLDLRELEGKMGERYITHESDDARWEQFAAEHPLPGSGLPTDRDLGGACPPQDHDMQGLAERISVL

[11] = molecular target: T3, Serine/threonine-protein kinase D2 (Homo sapiens); conditions: at 1 µM
[12] = molecular target: T4, Serine/threonine-protein kinase D3 (Homo sapiens) (UniProt O94806); conditions: at 0.1 µM
T4 sequence (whole entry): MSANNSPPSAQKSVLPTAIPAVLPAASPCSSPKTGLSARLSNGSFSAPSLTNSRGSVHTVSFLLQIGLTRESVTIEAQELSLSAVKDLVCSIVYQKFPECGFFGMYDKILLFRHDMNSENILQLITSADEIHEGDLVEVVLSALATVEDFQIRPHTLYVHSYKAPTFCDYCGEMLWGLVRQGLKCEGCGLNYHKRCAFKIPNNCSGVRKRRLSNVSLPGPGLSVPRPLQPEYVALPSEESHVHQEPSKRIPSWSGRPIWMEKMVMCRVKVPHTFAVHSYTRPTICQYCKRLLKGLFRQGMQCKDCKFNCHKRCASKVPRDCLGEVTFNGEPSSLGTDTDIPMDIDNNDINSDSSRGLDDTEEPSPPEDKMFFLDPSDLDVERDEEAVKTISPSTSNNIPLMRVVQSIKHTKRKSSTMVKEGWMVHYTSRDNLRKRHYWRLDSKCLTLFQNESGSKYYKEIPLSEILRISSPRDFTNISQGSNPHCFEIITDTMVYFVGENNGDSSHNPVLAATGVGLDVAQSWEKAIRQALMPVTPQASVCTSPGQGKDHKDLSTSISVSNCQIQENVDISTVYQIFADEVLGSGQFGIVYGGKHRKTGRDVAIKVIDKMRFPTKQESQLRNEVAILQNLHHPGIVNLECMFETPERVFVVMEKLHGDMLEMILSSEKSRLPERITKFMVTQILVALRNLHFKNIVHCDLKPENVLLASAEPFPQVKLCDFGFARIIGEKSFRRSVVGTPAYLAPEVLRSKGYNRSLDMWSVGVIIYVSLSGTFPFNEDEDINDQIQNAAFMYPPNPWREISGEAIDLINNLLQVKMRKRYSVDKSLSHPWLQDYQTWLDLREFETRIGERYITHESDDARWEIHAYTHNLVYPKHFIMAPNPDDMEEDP

[13] = molecular target: T4, Serine/threonine-protein kinase D3 (Homo sapiens); conditions: at 1 µM
[14] = molecular target: T5, cGMP-dependent protein kinase 1 (Homo sapiens) (UniProt Q13976); conditions: at 0.1 µM
T5 sequence (whole entry): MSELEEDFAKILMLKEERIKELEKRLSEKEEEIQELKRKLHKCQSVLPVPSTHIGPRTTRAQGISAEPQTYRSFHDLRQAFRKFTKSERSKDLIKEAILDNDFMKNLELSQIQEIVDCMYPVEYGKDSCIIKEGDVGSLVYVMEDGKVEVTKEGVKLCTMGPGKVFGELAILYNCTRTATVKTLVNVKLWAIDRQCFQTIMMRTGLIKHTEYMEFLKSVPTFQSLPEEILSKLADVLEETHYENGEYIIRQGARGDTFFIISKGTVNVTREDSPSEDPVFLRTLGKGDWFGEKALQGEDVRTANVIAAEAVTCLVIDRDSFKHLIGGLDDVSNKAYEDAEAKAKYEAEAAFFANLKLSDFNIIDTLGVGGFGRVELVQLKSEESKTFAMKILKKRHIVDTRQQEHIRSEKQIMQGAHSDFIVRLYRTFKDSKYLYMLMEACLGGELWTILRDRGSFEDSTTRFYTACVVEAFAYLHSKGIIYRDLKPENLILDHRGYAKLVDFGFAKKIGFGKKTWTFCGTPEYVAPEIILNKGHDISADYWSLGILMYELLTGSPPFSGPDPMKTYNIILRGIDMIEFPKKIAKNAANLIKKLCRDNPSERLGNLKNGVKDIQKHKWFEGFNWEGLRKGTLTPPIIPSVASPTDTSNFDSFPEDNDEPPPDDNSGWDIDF

[15] = molecular target: T5, cGMP-dependent protein kinase 1 (Homo sapiens); conditions: at 1 µM
[16] = molecular target: T6, cGMP-dependent protein kinase 2 (Homo sapiens) (UniProt Q13237); conditions: at 0.1 µM
T6 sequence (whole entry): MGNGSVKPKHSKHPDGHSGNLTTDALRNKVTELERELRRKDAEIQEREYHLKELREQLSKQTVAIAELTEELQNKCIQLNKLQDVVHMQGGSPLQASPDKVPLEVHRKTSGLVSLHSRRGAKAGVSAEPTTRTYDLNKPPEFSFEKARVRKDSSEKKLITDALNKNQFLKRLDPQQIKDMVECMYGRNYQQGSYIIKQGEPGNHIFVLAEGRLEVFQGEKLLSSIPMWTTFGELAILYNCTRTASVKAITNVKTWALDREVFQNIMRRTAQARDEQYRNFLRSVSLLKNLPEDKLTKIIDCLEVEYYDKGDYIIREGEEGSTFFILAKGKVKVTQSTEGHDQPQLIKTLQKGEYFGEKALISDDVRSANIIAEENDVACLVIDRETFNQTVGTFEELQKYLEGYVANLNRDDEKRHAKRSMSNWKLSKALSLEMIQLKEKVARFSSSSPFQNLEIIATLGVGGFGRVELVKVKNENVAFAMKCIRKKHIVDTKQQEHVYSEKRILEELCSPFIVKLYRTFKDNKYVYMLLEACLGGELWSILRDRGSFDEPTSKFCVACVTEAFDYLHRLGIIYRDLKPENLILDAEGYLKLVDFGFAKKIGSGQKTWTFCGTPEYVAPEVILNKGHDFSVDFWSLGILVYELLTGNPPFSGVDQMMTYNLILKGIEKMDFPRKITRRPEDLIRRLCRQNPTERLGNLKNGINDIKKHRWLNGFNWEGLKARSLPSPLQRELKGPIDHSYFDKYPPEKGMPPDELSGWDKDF

[17] = molecular target: T6, cGMP-dependent protein kinase 2 (Homo sapiens); conditions: at 1 µM
[18] = molecular target: T7, cAMP-dependent protein kinase catalytic subunit PRKX (Homo sapiens) (UniProt P51817); conditions: at 0.1 µM
T7 sequence (whole entry): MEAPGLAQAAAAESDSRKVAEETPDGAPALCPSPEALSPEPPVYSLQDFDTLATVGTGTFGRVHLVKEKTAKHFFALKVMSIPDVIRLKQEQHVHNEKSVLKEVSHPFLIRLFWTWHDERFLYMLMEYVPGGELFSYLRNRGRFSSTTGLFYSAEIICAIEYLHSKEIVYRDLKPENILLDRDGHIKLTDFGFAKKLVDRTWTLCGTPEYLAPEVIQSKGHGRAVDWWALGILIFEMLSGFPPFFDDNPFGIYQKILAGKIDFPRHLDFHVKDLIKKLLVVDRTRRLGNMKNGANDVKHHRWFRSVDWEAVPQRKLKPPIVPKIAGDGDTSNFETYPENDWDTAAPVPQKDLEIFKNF

[19] = molecular target: T7, cAMP-dependent protein kinase catalytic subunit PRKX (Homo sapiens); conditions: at 1 µM
[20] = molecular target: Rho-associated protein kinase 1 (Homo sapiens) (UniProt Q13464); conditions: at 0.1 µM;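 also: values are mean percent inhibition of ROCK1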
Rho-associated protein kinase 1 (Homo sapiens), sequence (Q13464 2-1354 limits assumed): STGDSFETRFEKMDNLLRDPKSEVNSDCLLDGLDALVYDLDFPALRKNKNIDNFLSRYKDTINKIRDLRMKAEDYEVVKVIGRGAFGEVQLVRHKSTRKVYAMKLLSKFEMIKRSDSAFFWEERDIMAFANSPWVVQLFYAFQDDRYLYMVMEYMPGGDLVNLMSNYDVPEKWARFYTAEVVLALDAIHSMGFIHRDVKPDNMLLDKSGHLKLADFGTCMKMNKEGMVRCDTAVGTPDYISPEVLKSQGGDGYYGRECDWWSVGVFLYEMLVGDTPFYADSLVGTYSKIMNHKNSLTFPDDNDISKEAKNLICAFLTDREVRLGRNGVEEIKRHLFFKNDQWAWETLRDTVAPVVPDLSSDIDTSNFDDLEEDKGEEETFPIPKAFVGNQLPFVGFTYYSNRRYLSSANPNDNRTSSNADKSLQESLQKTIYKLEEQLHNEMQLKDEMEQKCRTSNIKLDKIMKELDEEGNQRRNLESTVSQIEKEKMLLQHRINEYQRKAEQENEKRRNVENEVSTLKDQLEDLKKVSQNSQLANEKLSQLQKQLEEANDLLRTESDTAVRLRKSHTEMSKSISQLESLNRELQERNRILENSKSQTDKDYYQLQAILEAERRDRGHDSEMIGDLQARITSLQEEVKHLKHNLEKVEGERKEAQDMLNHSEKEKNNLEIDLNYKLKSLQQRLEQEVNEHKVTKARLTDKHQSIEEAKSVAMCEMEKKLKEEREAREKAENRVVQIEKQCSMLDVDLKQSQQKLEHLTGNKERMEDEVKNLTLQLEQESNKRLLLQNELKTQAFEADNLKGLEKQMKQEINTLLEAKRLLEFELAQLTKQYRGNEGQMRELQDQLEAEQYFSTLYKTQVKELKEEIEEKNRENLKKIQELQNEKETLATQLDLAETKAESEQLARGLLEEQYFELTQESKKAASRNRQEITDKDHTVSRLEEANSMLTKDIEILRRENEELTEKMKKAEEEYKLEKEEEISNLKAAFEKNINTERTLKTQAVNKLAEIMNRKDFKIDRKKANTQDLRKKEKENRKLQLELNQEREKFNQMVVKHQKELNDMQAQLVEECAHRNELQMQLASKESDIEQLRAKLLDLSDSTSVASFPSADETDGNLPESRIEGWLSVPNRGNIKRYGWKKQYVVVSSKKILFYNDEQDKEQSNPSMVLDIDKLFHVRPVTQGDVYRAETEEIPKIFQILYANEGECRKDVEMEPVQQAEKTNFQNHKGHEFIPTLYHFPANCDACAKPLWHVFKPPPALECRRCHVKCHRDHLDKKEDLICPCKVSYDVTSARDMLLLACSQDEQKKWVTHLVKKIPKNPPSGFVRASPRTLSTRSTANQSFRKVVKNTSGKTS

Protein kinase C theta type (Homo sapiens), sequence (Q04759 whole entry, looked up): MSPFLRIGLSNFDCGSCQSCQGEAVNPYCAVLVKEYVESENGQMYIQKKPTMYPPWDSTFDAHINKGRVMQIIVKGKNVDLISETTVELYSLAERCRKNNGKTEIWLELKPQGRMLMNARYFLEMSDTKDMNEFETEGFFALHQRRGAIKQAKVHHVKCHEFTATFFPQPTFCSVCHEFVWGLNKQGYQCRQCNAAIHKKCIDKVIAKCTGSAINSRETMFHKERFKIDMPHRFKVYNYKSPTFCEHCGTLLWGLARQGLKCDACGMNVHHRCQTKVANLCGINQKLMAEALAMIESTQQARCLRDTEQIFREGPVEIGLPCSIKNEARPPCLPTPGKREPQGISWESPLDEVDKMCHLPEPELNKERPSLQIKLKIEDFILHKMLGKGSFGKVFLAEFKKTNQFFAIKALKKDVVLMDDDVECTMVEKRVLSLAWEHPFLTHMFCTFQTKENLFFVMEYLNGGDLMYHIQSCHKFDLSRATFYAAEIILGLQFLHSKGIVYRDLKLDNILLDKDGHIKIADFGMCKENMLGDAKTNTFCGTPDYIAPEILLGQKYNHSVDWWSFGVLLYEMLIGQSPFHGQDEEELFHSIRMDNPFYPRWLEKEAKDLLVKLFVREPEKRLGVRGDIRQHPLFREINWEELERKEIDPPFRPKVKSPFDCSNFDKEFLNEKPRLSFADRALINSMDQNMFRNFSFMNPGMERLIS
Protein kinase C beta type (Homo sapiens), sequence (P05771 2-671 limits assumed): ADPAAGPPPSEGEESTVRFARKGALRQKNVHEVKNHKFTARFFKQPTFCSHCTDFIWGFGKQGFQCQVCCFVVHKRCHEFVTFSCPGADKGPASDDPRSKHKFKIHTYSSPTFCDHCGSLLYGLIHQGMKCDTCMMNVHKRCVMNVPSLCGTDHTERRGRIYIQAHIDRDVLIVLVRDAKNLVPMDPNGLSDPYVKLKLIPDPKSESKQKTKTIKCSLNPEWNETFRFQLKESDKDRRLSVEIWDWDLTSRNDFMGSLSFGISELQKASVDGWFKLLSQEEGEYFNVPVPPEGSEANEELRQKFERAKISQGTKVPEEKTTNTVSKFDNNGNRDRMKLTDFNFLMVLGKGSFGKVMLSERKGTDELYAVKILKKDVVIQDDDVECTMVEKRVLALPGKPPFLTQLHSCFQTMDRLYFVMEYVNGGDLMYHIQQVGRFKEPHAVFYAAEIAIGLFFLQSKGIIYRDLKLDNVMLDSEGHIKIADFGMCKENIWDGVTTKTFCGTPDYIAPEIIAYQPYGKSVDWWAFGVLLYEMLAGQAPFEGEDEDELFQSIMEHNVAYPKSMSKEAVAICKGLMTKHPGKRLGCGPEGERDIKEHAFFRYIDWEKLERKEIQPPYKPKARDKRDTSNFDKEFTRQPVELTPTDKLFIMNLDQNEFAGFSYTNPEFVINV

SMILES | inhibition [1] | inhibition [2] | inhibition [3] | inhibition [4] | inhibition [5] | inhibition [6] | inhibition [7] | inhibition [8] | inhibition [9] | inhibition [10] | inhibition [11] | inhibition [12] | inhibition [13] | inhibition [14] | inhibition [15] | inhibition [16] | inhibition [17] | inhibition [18] | inhibition [19] | inhibition [20]
CNC(=O)c1ncccc1Nc1nc(Nc2cc3c(cc2OC)CCCN3C(=O)CN(C)C)nc2[nH]ccc12 | 20.5% | 1.89% | 2.01% | 1.94% | 5.49% | 1.44% | 7.12% | 5.48% | 24.5% | 7.16% | 41.6% | 9.65% | 55.3% | 1.9% | 7.42% | 3.34% | 5.86% | 1.64% | 1.14% | 1.58%
Cc1ccc(-c2cc3c(NC(=O)C4CC4)ncnc3o2)cc1 | 2.25% | 2.54% | 2.8% | 2.02% | 1.79% | 5.24% | 0.65% | 3.45% | 6.06% | 4.1% | 6.17% | 5.27% | 7.32% | 3.82% | 5.54% | 1.95% | 4.28% | 1.05% | 0.33% | 1.09%
CC1=C(C(=O)Nc2ccc3[nH]ncc3c2)C(c2ccc(F)cc2)N=C(c2ccc(C(F)(F)F)nc2)N1 (stereo not given) | 3.28% | 1% | 1.59% | 1.3% | 1.01% | 4.27% | 0.68% | 2.04% | 3.26% | 2.6% | 2.33% | 3.1% | 2.8% | 7.52% | 42.2% | 4.96% | 31.1% | 3.93% | 23.6% | 31.3%
